The supplement of paper PMC5919970
Structures can show the parent of a compound that is named as a salt. Over roughly 2,000 compounds, “fractional viability relative to vehicle” has its median near 0.91; the lowest 2% begin near 0.045. Only a selection was taken, and the lowest values are over-represented in it overall.

Test system: TYKNU
Assay: fractional viability relative to vehicle; TYKNU is a high-grade serous ovarian cancer line; higher = less growth inhibition
Settings: 72 h
Outline: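 Drug treatment lasted 72 h, with cells grown at 37 °C in 5% CO2 in RPMI 1640 supplemented with 10% FBS. Beforehand, TYKNU control cells or their lentiCRISPRv2 knockout derivatives had been seeded at 500 cells per well into drug-stamped 384-well plates carrying a ~2100-compound library at 2 or 10 μM, in duplicate. Viability came from Cell Titer Glo luminescence, with averaged duplicate treatment wells normalised to duplicate control wells in the same plate position.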

[1] = 2uM, genotype: DNM1L knockout (sgDNM1L #1)
[2] = 2uM, genotype: sgCTRLA1 (non-targeting control)
[3] = 10uM, genotype: DNM1L knockout (sgDNM1L #1)
[4] = 10uM, genotype: sgCTRLA1 (non-targeting control)

SMILES | fractional viability [1] | fractional viability [2] | fractional viability [3] | fractional viability [4]
OCc1ccc(O[C@@H]2O[C@H](CO)[C@@H](O)[C@H](O)[C@H]2O)cc1 [Gastrodin] | 0.926 | 1.16 | 0.853 | 1.06
COc1ccc(-c2nc3cc(C4=NNC(=O)CC4C)ccc3[nH]2)cc1 (centres undefined) [Pimobendan] | 1.1 | 1.05 | 0.55 | 0.472
CN1C(C(=O)Nc2ccccn2)=C(O)c2sc(Cl)cc2S1(=O)=O [Lornoxicam] | 1.04 | 1.22 | 0.894 | 0.996
Cc1cc(N2CCOCC2)cc2[nH]c(-c3c(NC[C@@H](O)c4cccc(Cl)c4)cc[nH]c3=O)nc12 | 0.488 | 0.845 | 0.35 | 0.472
C=C1C(=O)O[C@H]2[C@H]1CC/C(C)=C/CC[C@@]1(C)O[C@@H]21 [(-)-Parthenolide] | 0.336 | 0.595 | 0.0299 | 0.0264
C=C1C(=O)O[C@@H]2/C=C(\C)CC/C=C(\C)CC[C@@H]12 [Costunolide] | 0.946 | 1.05 | 0.226 | 0.249
CN(C)CCc1c[nH]c2ccc(CS(=O)(=O)N3CCCC3)cc12 [Almotriptan Malate] | 1.02 | 1.18 | 0.947 | 1.02
CC(C)(O)CC[C@@H](O)[C@](C)(O)[C@H]1CC[C@@]2(O)C3=CC(=O)[C@@H]4C[C@@H](O)[C@@H](O)C[C@]4(C)[C@H]3CC[C@]12C [20-Hydroxyecdysone] | 1.04 | 1.1 | 0.84 | 1.02
COc1cc(Nc2c(C#N)cnc3cc(OCCCN4CCN(C)CC4)c(OC)cc23)c(Cl)cc1Cl [Bosutinib (SKI-606)] | 0.41 | 0.574 | 0.138 | 0.111
COc1cc2nc(N3CCN(C(=O)C4COc5ccccc5O4)CC3)nc(N)c2cc1OC (centres undefined) [Doxazosin Mesylate] | 1.18 | 1.11 | 1.07 | 0.931
COc1cc(OC)c(C(=O)CCCN2CCCC2)c(OC)c1 [Buflomedil HCl] | 0.912 | 1.1 | 0.825 | 1.03
COc1cc2nc(N3CCN(C(=O)C4CCCO4)CC3)nc(N)c2cc1OC (centres undefined) [Terazosin HCl] | 1.17 | 1.16 | 1.07 | 0.97
COc1cc2nc(N3CCCN(C)CC3)nc(NC3CCN(Cc4ccccc4)CC3)c2cc1OC | 0.474 | 0.548 | 0.0331 | 0.0181
COc1cc2c(NC3CCN(CC4CCCCC4)CC3)nc(N3CCCN(C(C)C)CC3)nc2cc1OCCCN1CCCCC1 | 0.657 | 0.723 | 0.0227 | 0.00884
COC(=O)c1ccc2c(c1)[nH]c1ncnc(NCCCN3CCCCC3)c12 | 0.884 | 1.05 | 0.929 | 0.811
COc1cc2nc(N3CCCC3)nc(NCCCCCN3CCCC3)c2cc1OC | 0.426 | 0.543 | 0.0312 | 0.0156
c1coc(CNc2ncnc3[nH]cnc23)c1 [Kinetin] | 1.01 | 1.01 | 0.361 | 0.431
Cc1nn(C)c2c1C(c1ccc(C(F)(F)F)cc1)C(C#N)=C(N)O2 (centres undefined) | 0.924 | 1.08 | 0.886 | 0.86
OC(CN1CCN(c2cccc(Cl)c2)CC1)C(c1ccccc1)c1ccccc1 (centres undefined) | 0.96 | 1.02 | 0.831 | 1.05

SMILES | fractional viability [1] | fractional viability [2] | fractional viability [3] | fractional viability [4]
Cc1cc(C(O)=C2C(=O)C(=O)N(CCCN3CCOCC3)C2c2ccncc2)ccc1OCc1ccccc1 (centres undefined) | 0.77 | 0.984 | 0.802 | 0.726
NC(=O)C(c1ccccc1)(c1ccccc1)[C@@H]1CCN(CCc2ccc3c(c2)CCO3)C1 [Darifenacin HBr] | 0.951 | 1.21 | 0.794 | 0.953
C=C[C@]1(C)C[C@@H](OC(=O)CSC(C)(C)CNC(=O)[C@H](N)C(C)C)[C@]2(C)[C@H](C)CC[C@]3(CCC(=O)[C@H]32)[C@@H](C)[C@@H]1O [Valnemulin HCl] | 0.403 | 0.236 | 0.385 | 0.238
COc1ccc(C(=O)CC2(O)C(=O)Nc3c(Cl)ccc(Cl)c32)cc1 (centres undefined) | 0.264 | 0.243 | 0.175 | 0.186
Cc1ccc(NC(=O)c2ccc(CN3CCN(C)CC3)cc2)cc1Nc1nc(-c2cccnc2)cs1 [Masitinib (AB1010)] | 1.29 | 1.09 | 0.779 | 0.775
Cc1ccc(C(=O)Nc2ccc(CN3CCN(C)CC3)c(C(F)(F)F)c2)cc1C#Cc1cnc2[nH]ncc2c1 | 0.214 | 0.169 | 0.0362 | 0.0116
Cc1ccc(NC(=O)c2ccc(CN3CCN(C)CC3)cc2)cc1Nc1nccc(-c2cccnc2)n1 [Imatinib Mesylate (STI571)] | 1.08 | 1.12 | 0.599 | 0.612
Cc1ccc(NC(=O)c2ccc(CN3CCN(C)CC3)cc2)cc1Nc1nccc(-c2cccnc2)n1 [Imatinib (STI571)] | 1.18 | 1.1 | 0.839 | 0.867
CCN1CCN(Cc2ccc(C(=O)Nc3ccc(C)c(Oc4ccc5c(c4)CC(=O)N5)c3)cc2C(F)(F)F)CC1 | 0.704 | 0.758 | 0.477 | 0.756
Cc1ccc(NC(=O)c2ccc(CN3CC[C@H](N(C)C)C3)c(C(F)(F)F)c2)cc1Nc1nccc(-c2cncnc2)n1 [Bafetinib (INNO-406)] | 0.684 | 0.569 | 0.0871 | 0.0998
Cc1ccc(C(=O)Nc2ccc(CN3CCN(C)CC3)c(C(F)(F)F)c2)cc1C#Cc1cnc2cccnn12 | 0.227 | 0.185 | 0.0344 | 0.0177
CC(C)n1nc(-c2ccc3oc(N)nc3c2)c2c(N)ncnc21 | 0.194 | 0.191 | 0.181 | 0.171
Cc1nc(N(C)C(=O)Cc2ccc(-c3ccccn3)cc2)sc1S(N)(=O)=O [Pritelivir (BAY 57-1293)] | 0.897 | 0.947 | 0.855 | 0.818
COc1cccc(C=NCCN=Cc2cccc(OC)c2[O-])c1[O-].[Cl-].[Mn+3] | 0.805 | 0.978 | 0.756 | 0.897
Cc1nc2ccc(-n3ncc(C(=O)c4cc5ccccc5[nH]4)c3N)cc2[nH]1 | 0.935 | 0.923 | 0.958 | 0.819
Cc1ccc(NC(=O)C2(c3ccc4c(c3)OC(F)(F)O4)CC2)nc1-c1cccc(C(=O)O)c1 [VX-809 (Lumacaftor)] | 0.94 | 1.12 | 0.933 | 1.06
CCO[C@@H]1OC(=O)C[C@@H]1NC(=O)[C@@H]1CCCN1C(=O)[C@@H](NC(=O)c1ccc(N)c(Cl)c1)C(C)(C)C | 0.968 | 1.18 | 0.898 | 1.09
CCC1C/C(=C\c2cccnc2)C(=O)/C(=C/c2cccnc2)C1 (centres undefined) | 0.104 | 0.0876 | 0.0563 | 0.0253
COc1cc2c(cc1OC)[C@@H]1Cc3ccc(OC)c(OC)c3CN1CC2 [Rotundine] | 1.17 | 1.06 | 1.18 | 1.01

SMILES | fractional viability [1] | fractional viability [2] | fractional viability [3] | fractional viability [4]
CC[C@]12C=CCN3CC[C@@]4(c5cc([C@@]6(C(=O)OC)C[C@@H]7C[C@@H](C(C)(F)F)CN(Cc8c6[nH]c6ccccc86)C7)c(OC)cc5N(C)[C@H]4[C@@](O)(C(=O)OC)[C@@H]1OC(C)=O)[C@@H]32 [Vinflunine Tartrate] | 0.191 | 0.144 | 0.142 | 0.114
O=C(CCCCCN1C(=O)c2cccc3cccc(c23)C1=O)NO [Scriptaid] | 0.411 | 0.51 | 0.108 | 0.109
O=C(O)C1=C[C@@H](O)[C@@H](O)[C@H](O)C1 [Shikimic Acid] | 0.996 | 1.17 | 0.84 | 1.06
COCC[n+]1c2c(n(Cc3cnccn3)c1C)C(=O)c1ccccc1C2=O [YM155 (Sepantronium Bromide)] | 0.0411 | 0.0393 | 0.0214 | 0.0241
COc1cc2ncnc(Sc3nnc(C)s3)c2cc1OC | 0.747 | 0.866 | 0.0591 | 0.0581
O=C(C[S+]([O-])Cc1ccco1)NC/C=C\COc1cc(CN2CCCCC2)ccn1 (centres undefined) [Lafutidine] | 1 | 1.2 | 0.826 | 1.06
O=C([O-])c1ccccc1O.[Na+] [Sodium salicylate] | 1.08 | 1.09 | 0.913 | 1.03
CN1CCN(c2ccc3nc(-c4c(N)c5c(F)cccc5[nH]c4=O)[nH]c3c2)CC1 [Dovitinib (TKI258) Lactate] | 0.398 | 0.423 | 0.0366 | 0.0252
CN1CCN(c2ccc3nc(-c4c(N)c5c(F)cccc5[nH]c4=O)[nH]c3c2)CC1 [Dovitinib (TKI-258, CHIR-258)] | 0.523 | 0.465 | 0.119 | 0.0963
O=C(O)c1ccc(N2C(=O)/C(=C\c3ccc(-c4ccc([N+](=O)[O-])cc4)o3)C=C2c2ccccc2)cc1 | 0.851 | 0.873 | 0.899 | 0.776
O=c1ncccn1[C@@H]1O[C@H](CO)[C@@H](O)[C@H]1O [Zebularine] | 0.97 | 1.06 | 0.676 | 0.938
O=C(Nc1ccccc1)N1CCN(c2nc(-c3ccccc3)ns2)CC1 | 1.06 | 1.14 | 0.828 | 0.976
COc1cc2c(Oc3ccc(NC(=O)C4(C(=O)Nc5ccc(F)cc5)CC4)cc3F)ccnc2cc1OCCCN1CCOCC1 | 0.628 | 0.631 | 0.0524 | 0.0418
COc1cc2c(Nc3ccc(NC(=O)c4ccccc4)cc3)ncnc2cc1OCCCN1CCOCC1 | 0.862 | 0.959 | 0.266 | 0.22
COc1cc2nccc(Oc3ccc(NC(=O)C4(C(=O)Nc5ccc(F)cc5)CC4)cc3)c2cc1OC | 1.15 | 1.17 | 0.615 | 0.64
CCN(C(=O)c1c(O)c2c(Cl)cccc2n(C)c1=O)c1ccccc1 [Laquinimod] | 1.22 | 1.14 | 0.958 | 1.08
CC[C@H](Nc1ncnc2[nH]cnc12)c1nc2cccc(F)c2c(=O)n1-c1ccccc1 [CAL-101 (Idelalisib, GS-1101)] | 0.947 | 1.11 | 0.863 | 0.971
CN(C)CC(=O)Nc1ccc2[nH]c(=O)c3ccccc3c2c1 | 0.84 | 1.06 | 0.74 | 1.03
